A number with no mark means an inactive call. Entries that show only a call come without a potency. The source made the active and inactive calls. The call rests on the fitted dose curve.

The text below walks through data of PubChem BioAssay (Tox21).

The target in the assay is Acetylcholinesterase (Homo sapiens) (UniProt P22303). Briefly: Acetylcholinesterase (AChE) small molecule antagonists: enzyme-based qHTS assay with human liver microsomes (AID 1347399). Further: nearly all actives have a fitted effect of over 60% in size. To be noted: Potency: qHTS inhibition; outcome: qHTS inhibition; series mostly up to 115 µM. The method in brief: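 Recombinant human AChE (50 mU/mL in the enzyme mix) and human liver microsomes (0.25 mg/mL final) were preincubated with compound and NADPH (0.25 mg/mL final) for 30 min at 37 C. Acetylthiocholine/DTNB was then added; thiocholine was read colorimetrically after 10 min at room temperature.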
Sequence of Acetylcholinesterase (Homo sapiens) (P22303 whole entry, looked up): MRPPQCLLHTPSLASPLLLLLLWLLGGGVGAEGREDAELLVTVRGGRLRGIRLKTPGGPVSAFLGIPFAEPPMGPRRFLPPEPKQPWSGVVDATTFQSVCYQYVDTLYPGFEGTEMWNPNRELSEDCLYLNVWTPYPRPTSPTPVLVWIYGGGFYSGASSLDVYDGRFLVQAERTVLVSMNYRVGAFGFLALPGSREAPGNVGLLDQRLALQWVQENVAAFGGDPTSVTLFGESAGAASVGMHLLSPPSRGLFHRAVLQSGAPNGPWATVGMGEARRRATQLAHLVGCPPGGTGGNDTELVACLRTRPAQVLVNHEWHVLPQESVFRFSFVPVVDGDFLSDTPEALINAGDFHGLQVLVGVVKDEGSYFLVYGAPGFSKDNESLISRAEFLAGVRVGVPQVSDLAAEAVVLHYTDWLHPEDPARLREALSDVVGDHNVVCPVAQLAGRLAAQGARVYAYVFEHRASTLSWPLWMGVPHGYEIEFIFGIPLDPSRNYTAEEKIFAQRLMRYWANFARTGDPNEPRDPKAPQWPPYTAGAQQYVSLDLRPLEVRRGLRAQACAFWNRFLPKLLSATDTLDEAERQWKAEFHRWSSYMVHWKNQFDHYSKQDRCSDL
In general terms: In qHTS, concentration-response curves come from the screen itself.
Regarding `CCCCCCCCCCCCN(CCCCCCCCCCCC)CCCCCCCCCCCC`, the Potency result is “inactive”.
Still for that read-out and setting: as for `C=CC(=O)OCCOCC(CC)(COCCOC(=O)C=C)COCCOC(=O)C=C`, the entry is “inactive”.
With `Cc1cn[nH]c1`, the Potency entry is “inactive”.
Still for that read-out and setting: as for `O=C(NN1CCCC1)NS(=O)(=O)c1ccc(Cl)cc1`, the entry is “inactive”.
Still for that read-out and setting: as for `CC/C=C\CCCCO`, the entry is “inactive”.
As for `CC(=O)OCC(=O)[C@@]1(OC(C)=O)[C@@H](C)C[C@H]2[C@@H]3C[C@H](F)C4=CC(=O)C=C[C@]4(C)[C@@]3(F)[C@@H](O)C[C@@]21C`, the Potency entry is “inactive”.
The same measure, in the same setting: under `O=C1CCCN1C1CCCCC1` stands “inactive”.
As for `COC(=O)C1CC(=O)C(C(=O)OC)CC1=O` (configuration not stated), the activity change, negative = inhibition was -0.962% [at 10.5 µM].
Take `CN(C)C(=O)Nc1ccc(Oc2ccc(Cl)cc2)cc1`: the Potency entry is “inactive”.
On the same count and under the same terms, under `CC1(C)[C@@H](O)CC[C@]2(C)[C@H]3C(=O)C=C4[C@@H]5C[C@@](C)(C(=O)O)CC[C@]5(C)CC[C@@]4(C)[C@]3(C)CC[C@@H]12` stands “inactive”; under `Cc1cccc(N(C)C)c1`, “inactive”.
Consider `CCCc1ccc(N)cc1`, for which the Potency entry is “inactive”.
For the compound `Cc1nc(-c2ccc3c(c2)CCN(CCC2CCC(NC(=O)/C=C/c4ccc(F)cc4)CC2)CC3)no1` (configuration not stated), the Potency entry was “inactive”.
Take `OCCN1CCOCC1`: the Potency entry was “inactive”.
In the case of `CCCCCCCCCCCCCC=O`, the activity change, negative = inhibition is -0.486% [at 10.5 µM].
With `O=S1(=O)CCCC1`, the Potency result is “inactive”.
For `CN(Cc1ccc(C(C)(C)C)cc1)Cc1cccc2ccccc12`, the Potency result was “inactive”.
